Data from PubChem BioAssay.
Activity calls are given as the source filed them.

Legend:
[1] = tested on: Plasmodium falciparum Sir2 (PF13_0152, Sir2A); assay: pfSir2 binders on small-molecule microarrays, primary screen, biochemical, small-molecule microarray, 635 nm fluorescence (AID 1098); conditions: small-molecule microarray binding, fluorescence 635 nm; higher = more signal;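 also: score merges spot fluorescence intensity with its signal-to-noise ratio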
[2] = small-molecule microarray binders of probe aDKK1, primary screen, biochemical, biotinylated probe, 635/667 nm fluorescence (AID 1099); conditions: higher = more signal;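 also: score merges 667nm spot fluorescence with signal to noise across triplicate slides; reference of the scale not given here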
[3] = small-molecule microarray binders of probe aCHRDL2, primary screen, biochemical, biotinylated probe, 635/667 nm fluorescence (AID 1100); conditions: higher = more signal
[4] = splicing luciferase reporter signal modulators, primary screen, spliceosome inhibition project, cell-based, HEK293, splice +/- reporter (AID 1101); conditions: luminescence, 24 h, higher = more signal, called active from +8 up or from −8 down;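 also: HEK293 cells carrying a splicing-competent luciferase reporter gene; test concentration not given here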
[5] = target: Fibroblast growth factor 10 (Homo sapiens) (UniProt O15520); assay: FGF10 binders on small-molecule microarrays, primary screen, biochemical, small-molecule microarray, 635 nm fluorescence (AID 1102); conditions: FGF10 binding, fluorescence 635 nm, higher = more signal
Chain of Fibroblast growth factor 10 (Homo sapiens) (O15520 whole entry, looked up): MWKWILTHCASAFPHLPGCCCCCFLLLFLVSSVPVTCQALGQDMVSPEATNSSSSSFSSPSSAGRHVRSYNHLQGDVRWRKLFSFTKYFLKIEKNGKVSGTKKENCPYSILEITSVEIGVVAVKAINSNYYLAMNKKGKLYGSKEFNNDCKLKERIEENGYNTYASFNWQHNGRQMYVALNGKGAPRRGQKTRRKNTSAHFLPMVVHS

[6] = tested on: glycogen synthase kinase-3 (GSK3A per assay name; protocol says GSK3B); assay: GSK3 binders on small-molecule microarrays, primary screen, biochemical, small-molecule microarray, 635 nm fluorescence, GSK3A (AID 1103); conditions: small-molecule microarray binding, fluorescence 635 nm; higher = more signal; also: the record names both GSK3A and GSK3B
[7] = target: Epidermal growth factor receptor (Homo sapiens) (UniProt P00533); assay: EGFR binders on small-molecule microarrays, primary screen, biochemical, small-molecule microarray, 635 nm fluorescence (AID 1104); conditions: EGFR binding, higher = more signal;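 also: score merges 667 nm emission intensity with spot signal to noise over triplicate slides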
Chain of Epidermal growth factor receptor (Homo sapiens) (P00533 whole entry, looked up): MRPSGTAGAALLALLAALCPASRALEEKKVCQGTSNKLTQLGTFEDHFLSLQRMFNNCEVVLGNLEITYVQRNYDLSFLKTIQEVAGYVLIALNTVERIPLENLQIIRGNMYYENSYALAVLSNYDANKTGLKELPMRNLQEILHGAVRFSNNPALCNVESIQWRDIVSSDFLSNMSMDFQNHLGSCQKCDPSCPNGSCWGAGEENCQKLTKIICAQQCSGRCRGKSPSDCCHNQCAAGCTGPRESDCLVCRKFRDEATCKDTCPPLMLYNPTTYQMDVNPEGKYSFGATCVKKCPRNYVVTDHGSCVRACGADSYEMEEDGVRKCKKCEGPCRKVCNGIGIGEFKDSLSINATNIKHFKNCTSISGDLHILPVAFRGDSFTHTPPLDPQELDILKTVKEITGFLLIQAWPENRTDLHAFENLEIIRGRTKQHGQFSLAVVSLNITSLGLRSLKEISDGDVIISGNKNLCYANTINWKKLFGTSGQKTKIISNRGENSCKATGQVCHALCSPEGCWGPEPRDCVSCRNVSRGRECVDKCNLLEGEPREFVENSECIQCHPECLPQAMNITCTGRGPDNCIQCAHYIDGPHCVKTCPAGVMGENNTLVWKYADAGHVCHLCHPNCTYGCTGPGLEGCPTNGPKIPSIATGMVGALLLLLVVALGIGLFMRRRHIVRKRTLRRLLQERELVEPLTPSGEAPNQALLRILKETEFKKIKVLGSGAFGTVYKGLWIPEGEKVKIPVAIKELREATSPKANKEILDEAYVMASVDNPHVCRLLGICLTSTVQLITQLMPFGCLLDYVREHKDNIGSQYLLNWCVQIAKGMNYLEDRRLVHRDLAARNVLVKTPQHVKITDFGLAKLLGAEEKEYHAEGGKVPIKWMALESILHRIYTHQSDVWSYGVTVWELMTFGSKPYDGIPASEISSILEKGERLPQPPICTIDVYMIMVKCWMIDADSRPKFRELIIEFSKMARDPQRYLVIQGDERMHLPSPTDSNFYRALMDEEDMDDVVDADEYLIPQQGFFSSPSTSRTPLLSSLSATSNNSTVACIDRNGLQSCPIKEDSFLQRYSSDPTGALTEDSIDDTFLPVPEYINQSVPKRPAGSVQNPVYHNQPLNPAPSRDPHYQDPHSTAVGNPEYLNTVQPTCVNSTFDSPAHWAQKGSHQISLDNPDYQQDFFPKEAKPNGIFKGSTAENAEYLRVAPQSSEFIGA

[8] = target: Follistatin-related protein 3 (Homo sapiens) (UniProt O95633); assay: FSTL3 binders on small-molecule microarrays, primary screen, biochemical, small-molecule microarray, 635 nm fluorescence (AID 1105); conditions: FSTL3 binding, higher = more signal;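 also: score merges emission near 667 nm and signal to noise per printed spot across three slides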
Chain of Follistatin-related protein 3 (Homo sapiens) (O95633 whole entry, looked up): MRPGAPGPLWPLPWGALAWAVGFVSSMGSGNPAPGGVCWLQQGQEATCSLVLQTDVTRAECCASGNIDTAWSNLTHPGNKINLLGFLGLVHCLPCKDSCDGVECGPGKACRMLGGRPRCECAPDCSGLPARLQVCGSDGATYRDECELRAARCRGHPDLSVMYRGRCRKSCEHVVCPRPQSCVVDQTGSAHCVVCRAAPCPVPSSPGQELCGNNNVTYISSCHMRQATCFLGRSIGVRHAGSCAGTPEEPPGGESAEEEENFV

[9] = target: Dickkopf-related protein 1 (Homo sapiens) (UniProt O94907); assay: DKK1 binders on small-molecule microarrays, primary screen, biochemical, small-molecule microarray, 635 nm fluorescence scan (AID 1106); conditions: DKK1 binding, higher = more signal;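 also: score merges emission near 667 nm with signal to noise over three replicate slides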
Chain of Dickkopf-related protein 1 (Homo sapiens) (O94907 whole entry, looked up): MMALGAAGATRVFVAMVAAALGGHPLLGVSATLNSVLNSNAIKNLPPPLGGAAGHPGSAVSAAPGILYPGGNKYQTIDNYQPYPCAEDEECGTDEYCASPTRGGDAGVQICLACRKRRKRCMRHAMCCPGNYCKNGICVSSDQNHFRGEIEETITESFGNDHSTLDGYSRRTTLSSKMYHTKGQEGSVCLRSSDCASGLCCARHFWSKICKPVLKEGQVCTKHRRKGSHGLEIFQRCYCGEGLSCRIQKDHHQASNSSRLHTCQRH

[10] = tested on: Inhibin beta A chain (activin A); assay: INHBA (activin A) binders on microarrays, primary screen, biochemical, small-molecule microarray, 635 nm fluorescence scan (AID 1107); conditions: small-molecule microarray binding, higher = more signal;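 also: mouse activin A protein probed at 4.33 µg/mL on printed slides; score merges bound-protein fluorescence near 667 nm with spot signal-to-noise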

| Structure (SMILES) | composite z-score [1] | composite z-score [2] | composite z-score [3] | z-score [4] | composite z-score [5] | composite z-score [6] | composite z-score [7] | composite z-score [8] | composite z-score [9] | composite z-score [10] |
| --- | --- | --- | --- | --- | --- | --- | --- | --- | --- | --- |
| C[N+](C)(C)CCCC[C@@H]1NC(=O)[C@@H]2C[C@H](C(=O)NCCCCCN)[C@H](c3cccc(OCCO)c3)N2C1=O | 1.07 | 0.0277 | 0.356 | -0.657 (inactive) | 1.12 | 1.3 | -0.167 | -0.144 | -0.17 | -0.68 |
| CCCC=C(CCC)[C@@H](NC(=O)Oc1ccc(F)cc1)c1ccc(C(=O)OC)cc1 | 0.217 | 0.346 | 0.893 | -1.86 (inactive) | 0.441 | -0.102 | 0.267 | 0.495 | -0.284 | 0.602 |
| C=CCOC(=O)[C@H]1[C@@H]2C(=O)O[C@@H](c3ccccc3)[C@@H](c3ccccc3)N2[C@@H](c2ccc(OCCOC(=O)[C@H]3C[C@H]4C(=O)N5CCC[C@H]5C(=O)N4[C@H]3c3ccc(O)cc3)cc2)[C@]12C(=O)Nc1ccccc12 | 1.54 | -0.202 | 0.106 | 0.994 (inactive) | 1.47 | 1.36 | 0.999 | 1.39 | 1.81 | 0.39 |
| CCN(CC)c1ccc(N2CC=CC34O[C@@H]5/C=C\CCCOC(=O)C5[C@H]3C(=O)N(CCO)[C@@H]4C2=O)cc1 (stereo not given in full) | 1.1 | -0.221 | 0.63 | -0.375 (inactive) | -1.12 | -0.404 | -1.28 | -0.957 | -1.14 | 0.0809 |
| C=CC[C@@]1(C(=O)N(C)C)N=C(c2ccc(OCCCO)cc2)O[C@@H]1c1ccccc1N=[N+]=[N-] | 1.59 | 1.33 | 1.35 | -1.2 (inactive) | 0.826 | 1.2 | 0.145 | 0.884 | 0.368 | 0.636 |
| COCCOC(=O)N1C(=O)[C@@]2(c3cc(C#CC4=CCCCC4)ccc31)[C@H](C(=O)Nc1nc3ccccc3s1)[C@H]1C(=O)O[C@H](c3ccccc3)[C@H](c3ccccc3)N1[C@@H]2c1ccccc1OCCO | 0.966 | 0.756 | 0.4 | -0.823 (inactive) | 1.33 | 1.29 | 0.765 | 1.41 | 0.785 | 1.3 |
| COCCOC(=O)N1C(=O)[C@@]2(c3cc(C#CC4=CCCCC4)ccc31)[C@H](C(N)=O)[C@H]1C(=O)O[C@H](c3ccccc3)[C@H](c3ccccc3)N1[C@@H]2c1ccc(OCCO)cc1 | 0.497 | -0.504 | -0.091 | 0.497 (inactive) | 1.31 | 1.1 | 0.0883 | 1.22 | 0.553 | 0.052 |
| [N-]=[N+]=NCc1ccccc1C[C@@]1(C(=O)NCC(O)CO)N=C(c2ccc(OCCCO)cc2)O[C@@H]1c1ccccc1N=[N+]=[N-] (stereo not given in full) | 0.991 | 1.03 | 1.38 | 0.561 (inactive) | 1.01 | 0.364 | -0.0087 | 0.348 | -0.504 | 1.2 |
| CCOC(=O)[C@H]1C/C=C/C[C@H](C(=O)OCC)C(=O)O[C@H]2[C@@H](OC)O[C@H](CO)[C@@H](OC(=O)Nc3ccc(C#N)cc3)[C@@H]2OC1=O | 0.859 | -0.114 | 0.0682 | -2.6 (inactive) | 0.322 | -0.0841 | -0.226 | 0.413 | -0.255 | 0.189 |
| COc1cc(OC)c(C(O)C2C=CC3C(=O)NC(=O)C3N2Nc2ccc(Cl)cc2Cl)cc1Br (stereo not given) | 1.38 | 2.08 | 1.16 | 2.41 (inactive) | 0.0245 | 0.0735 | -0.142 | 0.498 | -0.985 | 0.312 |
| CCCC=C(CCC)[C@@H](NS(=O)(=O)c1cccs1)c1ccc(C(=O)OC)cc1 | 0.565 | 0.922 | 1.18 | 3.75 (inactive) | 0.77 | 1.19 | -0.122 | 0.622 | -0.569 | -0.0034 |
| CC(C)(C)OC(=O)CC[C@]1(C(=O)NCC(O)CO)COC(c2ccc(OCCCO)cc2)=N1 (stereo not given in full) | 0.304 | 0.747 | 0.788 | 0.646 (inactive) | 0.145 | 0.435 | -0.172 | -0.952 | -1.01 | 0.173 |
| CC(C)C(CO)N1C(=O)[C@@H]2[C@H]3C(=O)OCC=C[C@H]3OC23C=CCN(C(C)C)C(=O)[C@@H]13 (stereo not given in full) | -0.542 | -0.202 | -0.25 | 0.181 (inactive) | -0.321 | 0.269 | 0.0755 | 0.354 | 0.254 | 0.756 |
| [N-]=[N+]=NCc1ccccc1[C@@H]1OC(c2ccc(OCCCO)cc2)=N[C@]1(Cc1ccccc1N=[N+]=[N-])C(=O)N1CCOCC1 | 0.814 | 1.22 | 1.35 | 0.783 (inactive) | 1.33 | 1.3 | 0.248 | 0.783 | 0.231 | 0.73 |
| CC(=O)N1Cc2ccccc2C[C@@]2(COC(c3ccc(OCCCO)cc3)=N2)C1=O | 1.32 | 1.18 | 1.31 | -1.66 (inactive) | 0.649 | 1.32 | 0.455 | 1.13 | 0.438 | 1.09 |
| COc1ccc(NN2C(C(O)c3ccc([N+](=O)[O-])cc3)C=CC3C(=O)N(C4CCCCC4)C(=O)C32)cc1 (stereo not given) | 0.562 | 0.627 | 0.879 | 0.393 (inactive) | 0.355 | 0.909 | -0.188 | 0.73 | -0.281 | 0.921 |

| Structure (SMILES) | composite z-score [1] | composite z-score [2] | composite z-score [3] | z-score [4] | composite z-score [5] | composite z-score [6] | composite z-score [7] | composite z-score [8] | composite z-score [9] | composite z-score [10] |
| --- | --- | --- | --- | --- | --- | --- | --- | --- | --- | --- |
| CCOC(=O)C1=CCC(c2ccccc2)N(S(=O)(=O)CC[Si](C)(C)C)C1 (stereo not given) | -0.285 | -0.264 | -0.534 | 0.191 (inactive) | -0.887 | -0.157 | -0.458 | -0.736 | -0.214 | 1.24 |
| CC(C)(C)OC(=O)CC[C@@]12N=C(c3ccc(OCCCO)cc3)O[C@@H]1c1ccccc1N(CCS(=O)(=O)c1ccccc1)C2=O | 0.691 | 0.512 | 1.03 | -1.14 (inactive) | -0.122 | 0.323 | 0.348 | 1.12 | 0.681 | 1.05 |
| Cc1ccc(S[C@]2(C(=O)NCCN3CCOCC3)CC(=O)N(Cc3ccccc3)[C@@H]2c2ccc(CO)cc2I)cc1 | 1.41 | 0.361 | 1.11 | -1.88 (inactive) | -1.61 | -1.12 | -1.72 | -1.24 | -1.51 | 0.476 |
| CCC(CC)C(O)C1C=CC2C(=O)N(C)C(=O)C2N1Nc1ccccc1 (stereo not given) | 0.695 | 0.332 | 0.9 | 0.464 (inactive) | 0.603 | 0.499 | 0.0611 | 0.698 | 0.371 | 0.867 |
| CCOC(=O)C[C@H]1[C@H](OC(=O)Cc2ccc3c(c2)OCO3)[C@@H](NC(=O)c2ccc3ccccc3c2)c2cc(OCCCO)ccc2N1C(=O)c1ccccc1 | 0.622 | -0.0805 | -0.205 | -0.547 (inactive) | 0.47 | 0.213 | 0.188 | 0.433 | 0.295 | 0.405 |
| CC(C)OC(=O)C=C1C[C@@H](c2ccccc2C(F)(F)F)O[C@@H](c2ccccc2C(F)(F)F)O1 | 0.192 | -0.0017 | 0.0563 | -0.723 (inactive) | 0.417 | 0.163 | 0.337 | 0.332 | 0.25 | 0.266 |
| C=CC[C@]1(C(=O)NCCCOC)N=C(c2ccc(OCCCO)cc2)O[C@H]1c1ccccc1N=[N+]=[N-] | 1.65 | -0.188 | 0.658 | -0.885 (inactive) | 1.44 | 0.746 | -0.223 | 0.348 | -0.516 | 1.29 |
| COc1ccc(C(O)C2C=CC3C(=O)NC(=O)C3N2Nc2ccccn2)cc1 (stereo not given) | 0.948 | 0.422 | 0.267 | 0.706 (inactive) | 0.257 | -0.0877 | 0.686 | 0.304 | 0.645 | 0.371 |
| COc1ccc([Si](C)(C)[C@H]2[C@H](CCO)O[C@@]3(C(=O)N(C)c4c(Br)cc(C)cc43)[C@@H]2C)cc1 | 0.717 | -0.0044 | 0.202 | 4.6 (inactive) | 0.333 | 0.223 | 0.127 | 0.4 | 0.0138 | 0.449 |
| O=C1C2C=CC(C(O)c3ccc(F)cc3)N(Nc3ccccc3F)C2C(=O)N1c1ccccc1 (stereo not given) | 1.47 | 0.131 | 0.996 | 1.34 (inactive) | 0.678 | -0.412 | -0.609 | 0.396 | -0.868 | 0.503 |
| CC(C)(C)C(=O)N[C@@H](c1ccc(Cl)cc1)[C@]1(C)C[C@H]1C1CCCCC1 | 0.705 | 0.701 | 0.933 | -0.455 (inactive) | 0.521 | 1.28 | -0.19 | 0.233 | 0.0399 | 0.998 |
| C=CCOC(=O)[C@@H]1[C@H]2C(=O)O[C@H](c3ccccc3)[C@H](c3ccccc3)N2[C@H](c2ccc(OCCOC(=O)[C@@H]3C[C@@H]4C(=O)N[C@@H](CCCC[N+](C)(C)C)C(=O)N4[C@@H]3c3cccc(OCCO)c3)cc2)[C@@]12C(=O)Nc1ccc(I)cc12 | 1.09 | 0.0616 | 0.0011 | -0.874 (inactive) | 0.591 | 1.19 | 0.779 | 1.25 | 0.985 | 0.195 |
| COc1ccc(CCNC(=O)[C@@]2(Sc3ccc(C)cc3)CC(=O)N(C3CCCCC3)[C@@H]2c2ccc(CO)cc2I)cc1 | 1.09 | -0.0662 | 0.44 | 0.451 (inactive) | 0.724 | 0.974 | 0.0902 | 1.03 | 0.0743 | 0.327 |
| CCCC[C@H]1OB(O)C[C@H]2C1=C(COc1ccccc1)C[C@H]1C(=O)N(C)C(=O)[C@H]12 | -0.328 | 0.0763 | -0.442 | 0.377 (inactive) | 0.429 | -0.0785 | 0.447 | 0.43 | 0.439 | 0.741 |
| COc1cc2c(cc1OC)CN(C(=O)[C@@H]1[C@H]3C(=O)O[C@H](c4ccccc4)[C@H](c4ccccc4)N3[C@H](c3ccc(O)cc3)[C@@]13C(=O)Nc1ccc(C#CC4(O)CCCCCC4)cc13)CC2 | 1.41 | -0.767 | -0.692 | 0.263 (inactive) | 1.28 | 1.29 | 0.458 | 0.498 | 0.474 | -0.439 |
| CN1C(=O)C2C=CC(C(O)c3ccccc3)N(Nc3ccccc3)C2C1=O (stereo not given) | 1.54 | 0.754 | 1.13 | 1.03 (inactive) | -0.678 | -0.415 | -1.32 | -0.674 | -1.22 | 0.918 |
